DT40 TDP1 CPT: DT40-hTDP1 cell growth loss with CPT; chicken DT40 Tdp1-/-;hTDP1 cells + 20 nM CPT, ATP luminescence, 48 h; Potency, µM (titrated, usually from 46.2 µM), without a hit: at the highest dose activity change, negative = growth inhibition, usual class: inhibitors; 12% of 420,000 active; also: potency is read from the fitted curve at half-maximal effect; nearly all actives have a fitted effect of over 55% in size
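Chicken DT40 Tdp1-/- cells stably complemented with human TDP1 were seeded at 400 cells/well in medium containing 20 nM camptothecin, exposed to pin-transferred compounds, and grown at 37 °C for at least 48 hr. Viability was read as ATP luminescence.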
IL-1B inflam inh: inhibitors of inflammasome signaling (IL-1 beta secretion); THP-1 LPS/ATP IL-1B secretion, AlphaLISA, 16 h; stronger effect = lower value; activity change, % at 57.5 µM; 4.7% of 360,000 active; AID 743279; in the data active = activity change below about -50%; inconclusive = mostly about -30% to -49%
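Secreted IL-1B measured by AlphaLISA bead assay after 16 h compound exposure of THP-1 cells; compounds (final up to 57.5 uM) added 1 h before LPS (250 ng/mL) and ATP (1.25 mM) stimulation; lower signal means less secretion.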
ELG1 repair inh: blocks ELG1-dependent DNA repair in HEK293T cells; HEK293T ELG1-luciferase reporter, luminescence, 16 h; DNA damage induced by 5-fluorouridine; Potency, µM (top dose mostly 46.1 µM), inactives show at the top dose activity change, negative = inhibition, usual class: inhibitors; 2.3% of 330,000 active; also: potency is read from the fitted curve at half-maximal effect; nearly all actives have a fitted effect of over 55% in size
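Cells (2,000 per well) received 5-fluorouridine plus test compound or DMSO and were incubated 16 hr at 37 °C, 5% CO2. Luciferase activity was read by luminescence 30 min after ONE-Glo addition; signal suppression marked inhibition of damage-induced ELG1 function.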
Gal4-VP16 FLuc: inhibits Gal4-VP16 luciferase reporter, ROR gamma counter-screen. Drosophila S2 Gal4-VP16 UAS-luciferase, luminescence, 20 h. Potency, µM (titrated, usually from 53.6 µM), for the others: at the highest dose activity, negative = inhibition, actives largely listed as inhibitors. 3.5% of 310,000 active. AID 2546;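 also: Gal4-VP16 expression switched on by copper sulfate through the metallothionein promoter; potency is read from the fitted curve at half-maximal effect; nearly all actives have a fitted effect of over 50% in size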
RORg inh: blocks mouse ROR gamma transcriptional activity; AID 2551; Drosophila S2 Gal4-RORgamma UAS-luciferase reporter, 20 h; 5.4% of 310,000 active; Potency, µM (highest dose often 53.6 µM), without a hit: top-dose activity change, negative = inhibition, hits mostly inhibitors; also: potency is read from the fitted curve at half-maximal effect; nearly all actives have a fitted effect of over 60% in size
Target sequence (P51450 whole entry, looked up, the tested form may be a part): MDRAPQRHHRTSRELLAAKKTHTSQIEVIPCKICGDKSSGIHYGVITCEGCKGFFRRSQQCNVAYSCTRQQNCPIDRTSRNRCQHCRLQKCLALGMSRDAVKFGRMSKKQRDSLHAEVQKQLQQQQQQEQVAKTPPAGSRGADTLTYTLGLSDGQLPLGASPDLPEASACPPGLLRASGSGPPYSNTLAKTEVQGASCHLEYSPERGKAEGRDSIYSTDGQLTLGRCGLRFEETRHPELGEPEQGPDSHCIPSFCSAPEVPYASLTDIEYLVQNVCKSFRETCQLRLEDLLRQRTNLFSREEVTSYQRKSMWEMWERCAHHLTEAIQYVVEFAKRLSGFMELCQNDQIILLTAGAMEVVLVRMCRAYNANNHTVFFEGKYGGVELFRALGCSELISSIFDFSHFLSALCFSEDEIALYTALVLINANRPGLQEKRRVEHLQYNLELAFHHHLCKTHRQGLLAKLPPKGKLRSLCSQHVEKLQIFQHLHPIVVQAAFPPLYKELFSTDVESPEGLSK
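ROR gamma transcriptional activity was tracked as Gal4-UAS luciferase output in stably transfected Drosophila Schneider cells, with compound added 1 hr before 700 uM copper sulfate induction and a 20 hr ambient-temperature incubation.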
DT40 TDP1 no CPT: qHTS for Inhibitors of human tyrosyl-DNA phosphodiesterase 1 (TDP1): qHTS in cells in absence of CPT; 15% of 420,000 active; DT40 Tdp1-/- hTDP1 cells, no CPT, ATP luminescence, 48 h; Potency, µM (top dose mostly 46.2 µM), for inactives: top-dose activity change, negative = growth inhibition, hits mostly inhibitors; also: potency is read from the fitted curve at half-maximal effect; nearly all actives have a fitted effect of over 55% in size
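Stably hTDP1-transfected Tdp1-null chicken DT40 cells were treated with library compounds minus camptothecin and grown for at least 48 hr at 37 °C, after which cellular ATP was quantified by luminescence.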
* marks the source's active call; other numbers are inactive results. Compounds with a hit are over-represented: about 21% of the library has one in this group of screens. Unless noted, calls follow the shape of the dose curve; as a rule, active = well fitted curve in the direction sought with a large enough effect; inconclusive = small, poorly fitted or top-dose-only effect, or another doubt; inactive = no such curve, though single readings can be large; an effect the other way counts as inactive or inconclusive. % is scaled to controls: 0 for no effect and ±100 for the full control effect.

`CCc1ccc(CCC(=O)Nc2ccc(Cl)cc2)o1` gave DT40 TDP1 CPT -12%, IL-1B inflam inh -19, ELG1 repair inh 23%, Gal4-VP16 FLuc -13%, RORg inh inconclusive and DT40 TDP1 no CPT -3%.
Screening COCCNC(=O)C1(C)CCCN(C(=O)c2cccc(OC(F)(F)F)c2)C1 (stereo unspecified) returned DT40 TDP1 CPT 10%, IL-1B inflam inh -3 and DT40 TDP1 no CPT -12%.
For Cc1ccccc1NS(=O)(=O)c1ccc(C(=O)N2CCCCCC2)cc1 the results were DT40 TDP1 CPT inconclusive, IL-1B inflam inh 2, ELG1 repair inh -21% and DT40 TDP1 no CPT inconclusive.
For CC(=O)c1ccc(NC(=O)c2c3c(nc4ccccc24)C(=O)N(C2CCCCC2)C3)cc1 the results were DT40 TDP1 CPT 21µM* and DT40 TDP1 no CPT 21µM*.
For COCCNC(=O)/C(C#N)=C/c1ccccc1Br the results were DT40 TDP1 CPT 15µM*, IL-1B inflam inh inconclusive, ELG1 repair inh inconclusive, Gal4-VP16 FLuc -11%, RORg inh 0% and DT40 TDP1 no CPT 16µM*.
COc1cc(CNc2ccc3[nH]c(=O)[nH]c3c2)cc(Br)c1OCc1ccccc1F was read as DT40 TDP1 CPT 10µM*, IL-1B inflam inh -60*, ELG1 repair inh -10%, Gal4-VP16 FLuc -24%, RORg inh -22% and DT40 TDP1 no CPT 21µM*.
Cc1ccc(C)c(NC(=O)c2ccccc2NS(=O)(=O)c2cc([N+](=O)[O-])ccc2C)c1 was read as DT40 TDP1 CPT 3.3µM*, IL-1B inflam inh inconclusive, ELG1 repair inh inconclusive, Gal4-VP16 FLuc 14µM*, RORg inh inconclusive and DT40 TDP1 no CPT 4.1µM*.
For Cc1ccc(C2NC(=O)CCC2[N+](=O)[O-])cc1 (stereo unspecified) the results were DT40 TDP1 CPT 18µM*, IL-1B inflam inh -12, ELG1 repair inh -15%, Gal4-VP16 FLuc -23%, RORg inh 19% and DT40 TDP1 no CPT inconclusive.
`Cc1cc(C)cc(NC(=O)c2cnn(-c3ccccc3)c2C2CCNCC2)c1` gave DT40 TDP1 CPT inconclusive, IL-1B inflam inh -26, ELG1 repair inh -2%, Gal4-VP16 FLuc -22%, RORg inh -6% and DT40 TDP1 no CPT 16µM*.
`CCN(CC)C(=O)C1=C(C)N(Cc2ccc(OC)cc2)C(=O)C(CC(=O)NCCN2CCOCC2)C1` (stereo unspecified) gave DT40 TDP1 CPT -4%, IL-1B inflam inh 14 and DT40 TDP1 no CPT -8%.
For CCCCC/S(CC1CC1(Cl)Cl)=N\S(=O)(=O)c1ccc(C)cc1 (stereo unspecified) the results were DT40 TDP1 CPT -3%, IL-1B inflam inh -5, ELG1 repair inh -10%, Gal4-VP16 FLuc -16%, RORg inh -6% and DT40 TDP1 no CPT inconclusive.
For CCCCN(C)CCNC(=O)c1c(C)oc2ncnc(N3CCOCC3)c12 the results were DT40 TDP1 CPT 17% and DT40 TDP1 no CPT 6%.
`CCOc1ccccc1/C=C/C(=O)c1ccc(Cl)cc1` gave DT40 TDP1 CPT inconclusive, IL-1B inflam inh inactive, ELG1 repair inh inconclusive, Gal4-VP16 FLuc -1%, RORg inh -18% and DT40 TDP1 no CPT 16µM*.
For CCC(C)(C)C1CCC(NC(=O)c2ccc(S(=O)(=O)N3CCOCC3)cc2)CC1 (stereo unspecified) the results were DT40 TDP1 CPT 15µM*, IL-1B inflam inh -2, ELG1 repair inh inconclusive and DT40 TDP1 no CPT 23µM*.
Cc1ccccc1C(=O)N1CCN(c2ccc(NC(=S)NC(=O)c3ccco3)cc2)CC1 was read as DT40 TDP1 CPT 23µM*, IL-1B inflam inh inconclusive, ELG1 repair inh inconclusive, Gal4-VP16 FLuc inconclusive, RORg inh 16µM* and DT40 TDP1 no CPT 26µM*.
For CCOC(=O)Cc1c(C)nc2c(C#N)c[nH]n2c1=O the results were DT40 TDP1 CPT 0%, IL-1B inflam inh 6, ELG1 repair inh 2%, Gal4-VP16 FLuc -11%, RORg inh 4% and DT40 TDP1 no CPT 1%.
Screening CC1(C)N=C(N)N=C(N)N1c1ccc(CCCCc2ccccc2)cc1 returned DT40 TDP1 CPT 0.65µM*, IL-1B inflam inh inconclusive and DT40 TDP1 no CPT 0.37µM*.
For C=CCn1c(Cc2cccs2)nnc1SCC(=O)Nc1ccc(C(=O)OCC)cc1 the results were DT40 TDP1 CPT -8%, IL-1B inflam inh -24, ELG1 repair inh inconclusive, Gal4-VP16 FLuc 3%, RORg inh 28% and DT40 TDP1 no CPT -14%.
For Nc1c2c(nc3sc4c(c13)CCCC4)CCCCCC2 the results were DT40 TDP1 CPT inconclusive, IL-1B inflam inh 32, ELG1 repair inh inconclusive, Gal4-VP16 FLuc -9%, RORg inh -26% and DT40 TDP1 no CPT 13µM*.
For O=S1(=O)CCOC[C@H](CC2CCCCC2)N1Cc1ccccc1Br the results were DT40 TDP1 CPT inconclusive, IL-1B inflam inh -11, ELG1 repair inh inconclusive, Gal4-VP16 FLuc 0%, RORg inh 1% and DT40 TDP1 no CPT 21µM*.
For CN(CCC1CCOCC1)C(=O)C1CCC(=O)N(CCc2cccc(F)c2)C1 (stereo unspecified) the results were DT40 TDP1 CPT -1%, IL-1B inflam inh 15, ELG1 repair inh 3%, Gal4-VP16 FLuc 11%, RORg inh 20% and DT40 TDP1 no CPT -9%.
Screening Cc1ccc2[nH]c3c(c2c1)CCCC3=O returned DT40 TDP1 CPT -5%, IL-1B inflam inh 0, ELG1 repair inh inconclusive, Gal4-VP16 FLuc -1%, RORg inh 31% and DT40 TDP1 no CPT 5%.
For COc1cccc(-c2nc(SCc3cc(=O)c4cc(Cl)ccc4[nH]3)n[nH]2)c1 the results were DT40 TDP1 CPT 2% and DT40 TDP1 no CPT -10%.
For Cc1ccccc1NC(=S)N=Nc1c(O)n(C)c2ccc(S(=O)(=O)N3CCOCC3)cc12 the results were DT40 TDP1 CPT 8.2µM*, IL-1B inflam inh -13, ELG1 repair inh 29%, Gal4-VP16 FLuc 0.79µM*, RORg inh 0.32µM* and DT40 TDP1 no CPT 7.3µM*.
COc1ccc(C(=O)Nc2ccc3c4c(cccc24)CC3)cc1 was read as DT40 TDP1 CPT -10%, IL-1B inflam inh -5, ELG1 repair inh inconclusive, Gal4-VP16 FLuc 15%, RORg inh 21% and DT40 TDP1 no CPT inconclusive.
`Cc1ccc(-n2c(SCC(=O)N3CC(=O)Nc4ccccc43)nc3ccccc3c2=O)cc1C` gave DT40 TDP1 CPT inconclusive, IL-1B inflam inh 0, ELG1 repair inh inconclusive, Gal4-VP16 FLuc -2%, RORg inh 8% and DT40 TDP1 no CPT -25%.
C=CCc1ccc(OCC(O)CN2CCN(Cc3ccc(Cl)cc3)CC2)c(OC)c1 (stereo unspecified) was read as DT40 TDP1 CPT inconclusive, IL-1B inflam inh inconclusive, ELG1 repair inh inconclusive, Gal4-VP16 FLuc inconclusive, RORg inh 51% and DT40 TDP1 no CPT 21µM*.

Source: PubChem BioAssay
